# Measured values reported in PubChem BioAssay AID2284118 (EPA ToxCast).
# The source made the active and inactive calls. Rule for the calls: active = hit-call score of the fitted dose curve at least 0.9, where 1 is the maximum; inactive = score below 0.9.
# Target: human AMPKalpha1 CAMK Kinase, PRKAA1 (gene 5562) (UniProt Q13131)
# Assay: ERF_KP_ENZ_hPRKAA1: Eurofins (ERF) Enzymatic Radiometric [10 uM ATP] KinaseProfiler LeadHunter Assay for human AMPKalpha1 CAMK Kinase
# Experimental: ERF_KP_ENZ_hPRKAA1 is a biochemical, single-readout assay that uses extracted gene-proteins in a cell-free assay. Measurements were taken 0.66 hour after chemical dosing in a 96-well plate. See AMPKalpha1 Human CAMK Kinase Enzymatic Radiometric Assay [10 uM ATP], KinaseProfiler.ERF_KP_ENZ_hPRKAA1 is an assay component calculated from the ERF_KP_ENZ_hPRKAA1 assay. It is designed to measure enzyme activity using a type of enzyme reporter as detected by scintillation counting with radiometry technology.Data from the assay component ERF_KP_ENZ_hPRKAA1 was analyzed at the assay endpoint, ERF_KP_ENZ_hPRKAA1, in the positive analysis fitting direction relative to DMSO as the negative control and baseline of activity. Using a type of enzyme reporter, loss-of-signal activity can be used to understand changes in enzymatic activity as they relate to gene PRKAA1. To generalize the intended target to other relatable targets, this assay endpoint is annotated to the kinase intended target family, where the subfamily is serine/threonine kinase.
# AMPK (a1, b1, g1) (h) is incubated with 8 mM MOPS pH 7.0, 0.2 mM EDTA, 200 uM AMP, 100 uM […], 10 mM MgAcetate and [gamma-33P]-ATP (specific activity and concentration as required). The reaction is initiated by the addition of the Mg/ATP mix. […]
# Sequence of human AMPKalpha1 CAMK Kinase, PRKAA1 (gene 5562) (Q13131 whole entry, looked up): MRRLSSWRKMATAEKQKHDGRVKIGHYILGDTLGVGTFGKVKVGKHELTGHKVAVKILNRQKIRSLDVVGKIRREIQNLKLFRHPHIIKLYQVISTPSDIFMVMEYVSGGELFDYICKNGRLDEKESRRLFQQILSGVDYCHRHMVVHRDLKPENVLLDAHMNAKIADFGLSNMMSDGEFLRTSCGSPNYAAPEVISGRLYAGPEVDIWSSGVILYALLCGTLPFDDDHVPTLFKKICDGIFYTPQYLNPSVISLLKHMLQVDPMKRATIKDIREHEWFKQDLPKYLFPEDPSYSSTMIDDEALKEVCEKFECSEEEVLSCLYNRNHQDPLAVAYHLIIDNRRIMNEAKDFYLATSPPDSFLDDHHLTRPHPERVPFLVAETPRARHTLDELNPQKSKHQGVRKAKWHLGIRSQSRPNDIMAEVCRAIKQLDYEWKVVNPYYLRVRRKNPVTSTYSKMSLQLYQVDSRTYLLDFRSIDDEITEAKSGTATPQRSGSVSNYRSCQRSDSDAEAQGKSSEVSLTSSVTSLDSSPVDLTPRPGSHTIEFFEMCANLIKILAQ
row,Structure (SMILES),AC50
1,O=C(/C=C/c1ccc(O)cc1)CC(=O)/C=C/c1ccc(O)cc1,0.298 nM (active)
